Measurements from PubChem BioAssay (NCATS).
Inconclusive results are not listed. Active and inactive are the calls of the source. Unless noted, the call rests on the fitted dose curve; in most records, active means well fitted curve in either direction with a large enough effect (not every such curve was filed as active); inconclusive means small, poorly fitted or top-dose-only effect, or another doubt; inactive means flat fitted curve, though single readings scatter.

Assays:
[1] = target: Lysosomal acid glucosylceramidase (Homo sapiens) (UniProt P04062); test: Glucocerebrosidase-p2 (AID 348; in the data active means potency below about 10 µM; further: potency means the concentration at half of the fitted maximal effect); conditions: purified GBA, blue fluorogenic substrate, 40 min
Method in brief: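 Normal human glucocerebrosidase (0.2 nM) with blue fluorogenic substrate (80 uM final) in citrate/phosphate pH 5.9 with 10mM sodium taurocholate, 0.01% tween-20; 40 min RT, NaOH/glycine stop; fluorescence Ex 365/Em 440; AC50 from a titration from 0.6 nM upwards.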

[2] = AP1 Signaling Pathway (AID 357); conditions: ME-180 AP-1-bla reporter, EGF-induced, beta-lactamase ratio, 5 h; at 7.69 µM (top of the series) unless noted;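 further: ME-180 reporter cells stimulated with EGF at its EC50 level; on the % scale 0 is the no-effect control and ±100 the full control effect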
Method in brief: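 Read-out was the 460nm/530nm emission ratio (excitation 405nm) after CCF4 loading for 2.5 hours at room temperature. Cells carried an AP-1-driven beta-lactamase reporter, were stimulated with EC50 EGF plus compound for 5 hours, and AC50 values came from titrations.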

[3] = Stat Signaling Pathway (AID 446); conditions: ME-180 SIE beta-lactamase reporter, IL-6 stimulated, 5 h; at 7.69 µM (top of the series) unless noted;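 further: ME-180 cervical cancer cells given 40 pM IL-6 alongside compound; SIE-controlled beta-lactamase reporter measured as 460/530 nm FRET emission ratio; on the % scale 0 is the no-effect control and ±100 the full control effect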
Method in brief: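 Normalization used AC90 stimulation (300 pM IL-6) and AC90 inhibition (125 nM pan-JAK inhibitor at 40 pM IL-6). The underlying signal is SIE-driven beta-lactamase in ME-180 cells after 5 h IL-6 exposure with compound.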

[4] = target: Glucocorticoid receptor (Homo sapiens) (UniProt P04150); test: GR-GFP Redistribution (AID 450;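 active means compounds whose dose series gives a full or clear partial fitted curve of increased nuclear translocation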; further: potency means the concentration at half of the fitted maximal effect); conditions: U2OS GR-GFP nuclear translocation, laser cytometry, 2 h
[5] = target: Glucocorticoid receptor (Homo sapiens) (UniProt P04150); test: GR-EFC Redistribution (AID 451; calls by dose curve; further: potency means the concentration at half of the fitted maximal effect); conditions: CHO-K1 GR-EFC translocation, beta-gal luminescence, 2 h
Method in brief: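 CHO-K1 cells stably expressing nuclear-localized β-gal enzyme acceptor and GR fused C-terminally to the enzyme donor fragment; ligand-driven nuclear translocation restores β-gal by complementation. Compounds titrated up to 46 uM final, 2 h at 37 °C; luminescence read.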

[6] = target: Mitogen-activated protein kinase 10 (Mus musculus) (UniProt Q61831); test: JNK3 AlphaScreen Assay (AID 530); conditions: JNK3 lysate, c-Jun phosphorylation; series mostly up to 11.4 µM;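 further: kinase came from lysate of stimulated human HepG2 cells; signal reports phosphorylation of biotinylated GST-cJun 1-79 at Ser73 with 10 µM ATP; on the % scale 0 is the no-effect control and ±100 the full control effect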
Method in brief: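 Biotinylated GST-cJun(1-79) served as substrate for JNK3 in HepG2 lysates stimulated with IL-1beta and TNF-alpha. ATP was 10 uM final, pH 7.6. Ser73 phosphorylation was quantified by AlphaScreen (680 nm excitation).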

[7] = target: 3',5'-cyclic-AMP phosphodiesterase 4B (Homo sapiens) (UniProt Q07343); test: qHTS Assay for Inhibitors of PDE-IV (AID 607; active means well fitted activation curve with a large enough effect in the main read-out, with a control signal flat, not every such curve was filed as active; further: % of control where 0% means no effect); conditions: HEK293 ACTOne CNG channel cells, membrane potential fluorescence; series mostly up to 22.9 µM
Method in brief: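 HEK293 ACTOne cells with CNG channel (1000/well), endogenous PDE4; membrane potential dye, compounds up to 22.9 uM final. Fluorescence Ex 535/Em 590; RO 20-1724 (100 uM final) as reference.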

[8] = qHTS Assay for Identification of Small Molecule Agonists for Hypoxia Response Element Signaling Pathway (AID 914; active means well fitted activation curve with a large enough effect in the signal ratio, with a control signal flat, not every such curve was filed as active; the % refers to the signal ratio; further: % of control where 0% means no effect); conditions: ME-180 (cervical carcinoma) HRE-bla reporter, beta-lactamase ratio, CoCl2, 17 h; activation: hits give high values
Method in brief: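 HRE-bla ME-180 cells with beta-lactamase reporter under hypoxia response element, compounds with EC50 CoCl2 for 17 hours at 37 C. CCF4 substrate, 460nm/530nm emission ratio gave %Activity; AC50 from titration series.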

Chain of Glucocorticoid receptor (Homo sapiens) (P04150 whole entry, looked up, the tested form may be a part): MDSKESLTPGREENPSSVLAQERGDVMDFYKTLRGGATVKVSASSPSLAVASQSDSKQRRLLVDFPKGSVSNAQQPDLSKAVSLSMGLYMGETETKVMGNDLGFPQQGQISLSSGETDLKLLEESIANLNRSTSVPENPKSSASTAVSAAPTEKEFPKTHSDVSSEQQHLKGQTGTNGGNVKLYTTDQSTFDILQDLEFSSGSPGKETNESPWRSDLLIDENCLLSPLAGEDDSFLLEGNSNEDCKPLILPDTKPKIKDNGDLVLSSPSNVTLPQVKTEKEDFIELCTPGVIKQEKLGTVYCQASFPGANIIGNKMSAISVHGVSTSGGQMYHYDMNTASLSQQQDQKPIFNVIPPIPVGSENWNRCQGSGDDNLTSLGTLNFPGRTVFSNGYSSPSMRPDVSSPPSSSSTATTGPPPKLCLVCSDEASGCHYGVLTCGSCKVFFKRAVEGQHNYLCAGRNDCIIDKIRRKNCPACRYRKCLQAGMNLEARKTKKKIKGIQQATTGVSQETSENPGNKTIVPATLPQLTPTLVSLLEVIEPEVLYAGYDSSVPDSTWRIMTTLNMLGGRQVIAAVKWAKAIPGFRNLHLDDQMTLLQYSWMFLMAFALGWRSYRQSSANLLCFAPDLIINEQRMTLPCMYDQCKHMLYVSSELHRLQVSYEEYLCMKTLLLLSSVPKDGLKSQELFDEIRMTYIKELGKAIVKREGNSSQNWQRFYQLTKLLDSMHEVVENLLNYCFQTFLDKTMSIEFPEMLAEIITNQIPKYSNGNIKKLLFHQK
Chain of Lysosomal acid glucosylceramidase (Homo sapiens) (P04062 whole entry, looked up): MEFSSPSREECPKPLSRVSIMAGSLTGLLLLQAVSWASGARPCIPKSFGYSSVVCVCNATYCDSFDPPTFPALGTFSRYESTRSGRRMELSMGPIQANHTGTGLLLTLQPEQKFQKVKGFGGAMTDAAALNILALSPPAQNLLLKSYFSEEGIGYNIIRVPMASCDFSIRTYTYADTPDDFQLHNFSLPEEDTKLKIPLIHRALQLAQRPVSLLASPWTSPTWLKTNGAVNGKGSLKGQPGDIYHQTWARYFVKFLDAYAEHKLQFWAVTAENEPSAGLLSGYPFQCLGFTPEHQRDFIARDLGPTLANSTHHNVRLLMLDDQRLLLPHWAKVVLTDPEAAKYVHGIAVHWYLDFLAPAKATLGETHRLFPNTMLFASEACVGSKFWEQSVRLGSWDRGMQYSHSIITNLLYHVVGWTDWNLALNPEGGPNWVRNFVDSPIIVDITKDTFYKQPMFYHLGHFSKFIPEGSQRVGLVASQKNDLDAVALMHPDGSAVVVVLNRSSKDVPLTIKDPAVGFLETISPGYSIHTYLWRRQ
Chain of 3',5'-cyclic-AMP phosphodiesterase 4B (Homo sapiens) (Q07343 whole entry, looked up): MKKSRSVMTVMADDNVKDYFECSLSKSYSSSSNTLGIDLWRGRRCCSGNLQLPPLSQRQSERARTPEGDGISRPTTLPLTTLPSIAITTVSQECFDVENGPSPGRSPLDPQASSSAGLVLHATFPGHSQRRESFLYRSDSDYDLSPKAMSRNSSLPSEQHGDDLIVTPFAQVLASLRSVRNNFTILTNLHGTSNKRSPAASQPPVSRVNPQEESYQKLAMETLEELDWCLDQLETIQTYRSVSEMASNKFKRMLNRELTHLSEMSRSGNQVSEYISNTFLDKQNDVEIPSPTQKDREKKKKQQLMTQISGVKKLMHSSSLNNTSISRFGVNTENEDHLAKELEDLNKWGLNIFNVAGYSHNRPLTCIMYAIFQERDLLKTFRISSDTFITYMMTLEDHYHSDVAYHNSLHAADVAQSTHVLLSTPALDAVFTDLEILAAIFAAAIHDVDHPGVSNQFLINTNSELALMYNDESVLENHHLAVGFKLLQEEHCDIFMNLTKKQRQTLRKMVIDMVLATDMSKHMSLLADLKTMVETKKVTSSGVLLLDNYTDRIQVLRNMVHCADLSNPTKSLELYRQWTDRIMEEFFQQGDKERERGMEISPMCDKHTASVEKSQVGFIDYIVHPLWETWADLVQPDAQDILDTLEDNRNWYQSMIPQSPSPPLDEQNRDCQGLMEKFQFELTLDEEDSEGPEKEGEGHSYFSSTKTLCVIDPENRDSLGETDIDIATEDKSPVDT

CN(C)C(=O)C1CCN(Cc2c[nH]c3ccccc23)CC1
inactive: Potency [1] > 11.4 µM | activity change, negative = inhibition [2] -1.75% | activity, negative = inhibition [3] -4.74% | Potency [4] > 46 µM | Potency [5] > 9.22 µM | Potency [6] | Potency [7] | activation [8] 16.5%
